# The full ranking holds about 33,000 sequences; the median of “E-score (-0.5 to 0.5)” is about -0.015, and the highest 2% start at about 0.3. Many of the other results were omitted from the sample, so the highest values are more common in it than they were.
# Target: T1, Abf1 (UniProt P14164)
# T1 sequence: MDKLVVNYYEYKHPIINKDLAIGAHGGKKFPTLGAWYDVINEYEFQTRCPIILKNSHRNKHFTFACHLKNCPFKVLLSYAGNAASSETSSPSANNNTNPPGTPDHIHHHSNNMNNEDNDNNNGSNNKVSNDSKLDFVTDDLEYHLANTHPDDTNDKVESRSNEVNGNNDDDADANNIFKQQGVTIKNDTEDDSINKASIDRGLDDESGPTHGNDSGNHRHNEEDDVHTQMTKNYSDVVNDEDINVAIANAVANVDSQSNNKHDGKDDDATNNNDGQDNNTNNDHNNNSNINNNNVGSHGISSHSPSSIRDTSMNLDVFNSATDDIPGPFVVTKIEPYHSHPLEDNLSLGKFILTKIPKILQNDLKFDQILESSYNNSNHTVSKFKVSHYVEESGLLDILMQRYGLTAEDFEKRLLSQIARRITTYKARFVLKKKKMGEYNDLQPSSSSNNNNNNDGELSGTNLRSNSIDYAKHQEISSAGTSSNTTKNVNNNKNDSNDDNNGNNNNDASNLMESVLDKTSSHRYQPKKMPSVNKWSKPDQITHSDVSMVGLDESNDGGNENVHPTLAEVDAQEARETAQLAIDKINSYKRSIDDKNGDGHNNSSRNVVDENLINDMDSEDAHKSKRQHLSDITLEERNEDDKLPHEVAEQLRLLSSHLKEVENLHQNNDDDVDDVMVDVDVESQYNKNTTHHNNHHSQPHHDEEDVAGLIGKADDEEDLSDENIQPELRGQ
# Test: PBM E-score (8-mer binding enrichment) (E-score (-0.5 to 0.5)); higher = stronger / more preferred TF binding
# Conditions: protein concentration: 200 nM; construct: GST-full length
# How it was run: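 Detection of bound protein used fluorescent anti-GST, with scans normalised by masliner. The proteins were GST-tagged yeast transcription factors applied at about 100-200 nM to universal all-10-mer Agilent arrays made double-stranded by primer extension. Each ungapped eight-base word, pooled with its reverse complement, was scored with an E-score from the Universal PBM Analysis Suite.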
row,Sequence,PBM E-score
1,CTTGGGGC,-0.247
2,AAATACGC,0.0308
3,AAAATGAG,0.0916
4,CGACGTCA,0.123
5,GGGTGCTA,-0.118
6,ACACGACT,0.0619
7,CGTGCACA,0.196
8,GTCGTTGA,0.327
9,AGCACCAC,-0.214
10,GGACGTCA,0.0888
11,CGACGTGA,0.297
12,CACGCCGG,-0.0297
13,GCCGACGA,0.176
14,CTTCGTAC,0.414
15,CATTTTGG,0.124
16,TCGCATAA,0.205
17,ATGTAGAC,-0.0712
18,ATGTTCTG,0.093
19,AACACGAA,0.205
20,GCGAACAA,0.0737
21,GCTGGAGA,-0.0857
22,ATATATCA,0.311
23,CGGACGCC,-0.0127
24,CGTGATCA,0.379
25,AACGATCT,0.303

row,Sequence,PBM E-score
1,CCTACGAC,0.288
2,CGGGCGCA,-0.146
3,GGCCCTTA,-0.233
4,ACGGGCGA,-0.00147
5,TAAACTCA,-0.0231
6,AAACCGGA,0.00218
7,GAAGCTGA,-0.0959
8,ATCATACG,0.315
9,ACGAAGAC,0.308
10,CCATTCGG,-0.0195
11,ACGTACAA,0.218
12,ACAGCTCT,-0.248
13,CATACGAA,0.267
14,AATTACGA,0.186
15,AAATCGTG,0.192
16,AATCATGA,0.274
17,CCTCCCAC,-0.188
18,ACCGTCAG,0.0392
19,CAGTCGAG,-0.177
20,CGACGAGA,0.13
21,GTGATGTA,0.399
22,GAGTAAAA,0.0646
23,GACGCCTC,-0.0456
24,ATCGTATG,0.302
25,AAGAAAAA,-0.0775

row,Sequence,PBM E-score
1,TCGGACGA,0.325
2,GTCGTAGA,0.278
3,CAAGGAAA,-0.198
4,CGATATTA,0.326
5,AGCGTATG,-0.154
6,TCACGTCA,0.331
7,AACTCTAT,-0.096
8,GATAGGAC,-0.123
9,CTGCACGC,-0.24
10,AATTCTGT,-0.144
11,GCTTTATA,-0.0302
12,CTCTATAC,0.116
13,CGTGTGGC,0.0664
14,AATAGTGA,0.358
15,AAATCAAT,0.142
16,GGTCGTAC,0.212
17,ACGATCAC,0.274
18,AGCCCACA,-0.0569
19,AGTGATGG,0.056
20,CGTTACAC,0.298
21,TCATGTCA,0.332
22,CAGCTTGA,-0.141
23,CCGTACTA,0.338
24,GCTTACGA,-0.071
25,AGAATCCG,-0.0715

row,Sequence,PBM E-score
1,CCTATTTC,0.095
2,ATTTATCG,0.222
3,TCATGAAA,0.00026
4,TGACCGAA,0.0507
5,GAAATGAA,0.164
6,ACAGTTTA,-0.0111
7,ATCACTAA,0.359
8,CGTGCACG,0.419
9,CTGATGTA,-0.129
10,CTCACTTA,0.14
11,CTAGGAAG,-0.18
12,GCGACTAC,-0.134
13,ATCGTAGA,0.28
14,ACCTCATA,0.195
15,ATGATACA,0.202
16,CTAACCTC,-0.0908
17,GGAGGTCA,0.0571
18,AATTCGTC,0.315
19,GAGTGAAA,-0.117
20,AACCGTCG,0.298
21,CATCCGAC,0.151
22,CATATTAG,0.136
23,TAGTGAAA,-0.0802
24,TGACGAAA,0.349
25,GTAAAGAA,0.113

row,Sequence,PBM E-score
1,TCGTGAAA,0.205
2,AGTGACCA,0.308
3,CATGATCC,0.00859
4,CGAAGGGC,-0.116
5,AGATACGG,0.129
6,CGAGGTTA,-0.00406
7,AGATTCCC,-0.0908
8,CTCCTGAC,0.0261
9,TAAGTCTA,-0.136
10,AGACGACA,0.264
11,CTATGGGA,-0.0561
12,ACATACGG,0.3
13,ACGACCTG,0.0542
14,TCAAGAGA,0.0894
15,AGTAAATA,0.103
16,CGACACGC,0.0501
17,GCTTATCA,0.0367
18,ATACGACA,0.296
19,AGTATATA,0.31
20,CTATCATC,0.151
21,AATCGTGC,0.311
22,ACGTGACT,0.174
23,GCGTATAA,0.154
24,CCGCATTC,0.00443
25,GGAGATAA,0.0908

row,Sequence,PBM E-score
1,AGCTACCC,-0.0429
2,CATGTCAG,0.0449
3,TCGTTTAA,0.341
4,AACCGGGG,-0.212
5,ATGATCAC,0.335
6,ATCACTCA,0.369
7,ATGACAGA,0.128
8,TGGGACAA,0.0227
9,CTCGGGAA,0.0853
10,GTGATACA,0.311
11,AGCCGTTC,-0.0626
12,GGCTCTCA,-0.224
13,CCGCGAAC,0.00614
14,AGACGTGA,0.227
15,ACGAAGAA,0.288
16,CACAAAAG,-0.0552
17,GGTCCCAA,-0.136
18,CAATCACC,0.0554
19,TCCGTACA,0.368
20,GAAATGAC,0.312
21,AACGACAT,0.346
22,CTGGGCAA,-0.172
23,ATCGCTAA,0.28
24,CAATGAAC,-0.0206
25,TTGACAAA,0.182

row,Sequence,PBM E-score
1,AGTATCAT,0.286
2,AAATGAAA,0.214
3,ACTCTGTG,-0.0599
4,ATCATAAA,0.303
5,ACTGTCAT,0.0825
6,GCATCCGA,-0.146
7,TCGTGCAA,0.361
8,GATCGACA,0.013
9,CGTCGTCA,0.24
10,ATGATCTC,0.296
11,CGTCATAG,0.143
12,CCGTACAG,0.21
13,ACGACCAG,0.301
14,CTCAAAAG,-0.0587
15,AGTTCTTC,-0.0427
16,TTGATAAA,0.23
17,TTCCGAAA,0.104
18,AAACTCTA,-0.144
19,CAATCTAC,-0.0654
20,CGCATTTC,-0.0669
21,GCGTAAAA,0.103
22,CGATACCA,0.018
23,ACATCAGT,-0.0164
